Out of some 39,000 compounds screened, about 3,300 (8.5%) were called active. This excerpt belongs to a sample that is enriched for actives.

The test system of this assay is HepG2. The experiment in a line: cytotoxicity call (relative viability < 0.9). Conditions: 10 µM.
On to `O=C(C[C@@H]1CC[C@@H]2[C@H](COC[C@@H](O)CN2S(=O)(=O)c2ccccc2F)O1)N1CCC(Cc2ccccc2)CC1`, for which the cytotoxicity call was “inactive”.
In the case of `C[C@@H]1CN([C@@H](C)CO)C(=O)Cc2cc(NC(=O)Nc3ccc(C(F)(F)F)cc3)ccc2O[C@@H]1CN(C)Cc1ccc(C(=O)Nc2ccccc2N)cc1`, the cytotoxicity call was “active”.
On to `CCS(=O)(=O)Nc1ccc2c(c1)C(=O)N(C)[C@@H]1CC[C@H](CC(=O)N[C@H]3CCN(Cc4ccccc4)C3)O[C@@H]1CO2`, for which the cytotoxicity call was “inactive”.
Regarding `C[C@@H]1CCCCO[C@@H](CN(C)Cc2ccccc2)[C@H](C)CN([C@H](C)CO)C(=O)c2cc(NC(=O)Nc3ccc(F)cc3)ccc2O1`, the cytotoxicity call is “inactive”.
With `CN(C)CC(=O)N1[C@H](CO)[C@@H](c2ccc(C3=CCCC3)cc2)C12CN(S(=O)(=O)Cc1ccccc1)C2` the entry was “inactive”; with `C[C@@H]1CN([C@H](C)CO)S(=O)(=O)c2ccc(Br)cc2O[C@H]1CN(C)C(=O)Nc1ccccc1`, “inactive”.
With `CCOC(=O)[C@H]1CC(C)=NNC1=O` the entry was “inactive”.
As for `COc1cc(-c2coc3cc(OC4OC(CO)C(O)C(O)C4O)c(OC)c(O)c3c2=O)cc(O)c1OC` (stereo not given), the cytotoxicity call is “active”.
With `CNC(=O)C[C@@H]1CC[C@@H]2[C@H](COC[C@@H](O)CN2C(=O)c2ccc3c(c2)OCO3)O1`, the cytotoxicity call is “inactive”.
With `C[C@@H]1CN([C@@H](C)CO)C(=O)c2cc(NC(=O)Nc3ccccc3)ccc2O[C@@H](C)CCCCO[C@H]1CN(C)C(=O)Nc1ccc(C(F)(F)F)cc1` the entry was “inactive”.
With `C[C@@H]1CN([C@H](C)CO)C(=O)c2cc(NC(=O)CCC(F)(F)F)ccc2O[C@@H](C)CCCCO[C@@H]1CN(C)Cc1ccncc1` the entry was “inactive”.
As to `C[C@@H]1CN([C@@H](C)CO)C(=O)CCCn2nncc2CO[C@H]1CN(C)C(=O)Nc1ccc2c(c1)OCCO2`, the cytotoxicity call is “inactive”.
With `Cc1ccc(NC(=O)[C@@H]2[C@@H]3CC/C=C\CC/C=C/CC[C@@H]32)cc1C` the entry was “inactive”.
With `N=C(N)Nc1nc2ccccc2[nH]1` the entry was “inactive”.
As to `CCCNC(=O)N1C[C@H](C)[C@H](OC)CN(C)C(=O)c2ccc(NS(=O)(=O)CC(F)(F)F)cc2OC[C@@H]1C`, the cytotoxicity call was “inactive”.
With `C[C@@H]1CN([C@@H](C)CO)C(=O)Cc2cc(NC(=O)c3ccncc3)ccc2O[C@@H]1CN(C)Cc1ccc(-c2ccccc2)cc1` the entry was “inactive”.
With `C[C@@H]1CN([C@H](C)CO)C(=O)c2c(c3ccccc3n2C)-c2ccccc2CO[C@H]1CN(C)Cc1ccccc1C(F)(F)F` the entry was “active”.
With `C[C@H](CO)N1C[C@H](C)[C@@H](CN(C)Cc2ccc(-c3ccccc3)cc2)Oc2c(NC(=O)Nc3ccc(F)cc3)cccc2C1=O` the entry was “inactive”.
For the compound `C=CCC[C@@H](Cc1ccc(F)cc1)C(=O)O[C@@H](CNC(=O)[C@H](CC=C)CC(=O)N(CCO)Cc1ccccc1)c1ccccc1`, the cytotoxicity call was “active”.
With `O=C1OC2(c3ccccc31)c1cc(I)c(O)c(I)c1Oc1c2cc(I)c(O)c1I` the entry was “active”; with `Cc1noc(C)c1S(=O)(=O)Nc1ccc2c(c1)C(=O)N([C@H](C)CO)C[C@H](C)[C@@H](CN(C)S(=O)(=O)c1cccs1)O2`, “inactive”.
`Cc1noc(C)c1S(=O)(=O)N(C)C[C@H]1OCCCC[C@H](C)Oc2ccc(NC(=O)Nc3cccc4ccccc34)cc2C(=O)N([C@H](C)CO)C[C@H]1C`: the cytotoxicity call was “inactive”.
For the compound `O=C(N[C@@H]1C=C[C@H](CC(=O)N2CCOCC2)O[C@@H]1CO)c1ccccn1`, the cytotoxicity call was “inactive”.
Regarding `COC(=O)[C@H]1CN(C)CCC1=O`, the cytotoxicity call was “inactive”.
Take `Cc1noc(C)c1NC(=O)N(C)C[C@@H]1Oc2ccc(NS(=O)(=O)c3ccccc3)cc2C(=O)N([C@H](C)CO)C[C@@H]1C`: the cytotoxicity call was “inactive”.
Consider `C[C@@H]1CN([C@H](C)CO)C(=O)Cc2cc(NC(=O)c3ccncc3)ccc2O[C@@H]1CN(C)Cc1ccc2c(c1)OCO2`, for which the cytotoxicity call was “inactive”.
With `CCc1nn(C)c2c(=O)c(=O)c2n(C)[nH]1` the entry was “inactive”; with `C[C@@H]1CCCCO[C@H](CN(C)CC2CC2)[C@@H](C)CN([C@H](C)CO)C(=O)c2cc(NC(=O)Nc3cccc4ccccc34)ccc2O1`, “inactive”.
Turning to `CCC(=O)N1CCN(c2ccc(-n3c(=O)ccc4cnc5ccc(-c6cnc7ccccc7c6)cc5c43)cc2C(F)(F)F)CC1`, the cytotoxicity call is “active”.
With `C[C@@H]1CN([C@@H](C)CO)S(=O)(=O)c2ccc(C#CC3(O)CCCC3)cc2O[C@@H]1CN(C)C(=O)c1cccnc1` the entry was “inactive”; with `C[C@@H]1CN([C@@H](C)CO)C(=O)c2cc(NC(=O)Nc3cccc4ccccc34)ccc2O[C@@H](C)CCCCO[C@H]1CN(C)Cc1ccc(C(F)(F)F)cc1`, “inactive”; with `CCOc1ccc(S(=O)(=O)[O-])c2cccnc12.[Na+]`, “inactive”.
With `C[C@H](O)C#Cc1ccc2c(c1)O[C@@H](CN(C)C(=O)C1CCCCC1)[C@H](C)CN([C@@H](C)CO)S2(=O)=O` the entry was “inactive”.
Turning to `C[C@H](CO)N1C[C@H](C)[C@@H](CN(C)Cc2ccc(Cl)c(Cl)c2)OCCCC[C@H](C)Oc2ccc(NC(=O)c3ccccc3)cc2C1=O`, the cytotoxicity call was “inactive”.
In the case of `COc1c2occc2c(OC)c2c(=O)cc(C)oc12`, the cytotoxicity call is “active”.
With `C[C@@H]1CCCCO[C@H](CN(C)C(=O)c2ccccc2)[C@H](C)CN([C@@H](C)CO)C(=O)c2cc(NC(=O)Nc3cccc4ccccc34)ccc2O1` the entry was “inactive”; with `C[C@H](CO)N1C[C@H](C)[C@@H](CN(C)Cc2ccccc2)OCCCC[C@H](C)Oc2ccc(NC(=O)Nc3ccc(C(F)(F)F)cc3)cc2C1=O`, “active”.
With `O=C(CCCCCNC(=O)OCc1ccc(CO[C@H]2C[C@@H](c3ccc(C(F)(F)F)cc3)C=C(C(=O)N3CCN(Cc4ccc5c(c4)OCO5)CC3)O2)cc1)NO` the entry was “inactive”; with `COc1cccc(NC(=O)N(C)C[C@@H]2Oc3ncc(C#Cc4ccncc4)cc3C(=O)N([C@H](C)CO)C[C@@H]2C)c1`, “inactive”; with `Cn1cnc(S(=O)(=O)N2C[C@@H](O)COC[C@@H]3O[C@@H](CC(=O)NCc4cccc(F)c4)CC[C@H]32)c1`, “inactive”.
As for `Cc1ccc(S(=O)(=O)Nc2ccc3c(c2)C(=O)N([C@H](C)CO)C[C@H](C)[C@@H](CN(C)C(=O)NC2CCCCC2)OCCCC[C@H](C)O3)cc1`, the cytotoxicity call is “inactive”.
With `Cc1cc(=O)nc(SCC(N)=O)[nH]1` the entry was “active”; with `C[C@H](CO)N1C[C@H](C)[C@H](CN(C)C(=O)Nc2cccc3ccccc23)OCCCC[C@H](C)Oc2ccc(NC(=O)C3CCCCC3)cc2C1=O`, “active”; with `C[C@@H]1CCCCO[C@@H](CN(C)S(=O)(=O)c2cccs2)[C@H](C)CN([C@H](C)CO)C(=O)c2cc(NS(=O)(=O)c3cn(C)cn3)ccc2O1`, “inactive”.
With `C[C@H]1CN([C@@H](C)CO)C(=O)c2cc(Br)cnc2O[C@@H]1CN(C)S(=O)(=O)c1cn(C)cn1` the entry was “inactive”.
With `C[C@H]1CCCCO[C@H](CN(C)S(=O)(=O)c2ccc(F)cc2)[C@@H](C)CN([C@@H](C)CO)C(=O)c2cc(NC(=O)Nc3ccc(F)cc3)ccc2O1` the entry was “inactive”.
For the compound `C[C@@H]1CN([C@@H](C)CO)C(=O)c2cc(NC(=O)CCCN(C)C)ccc2O[C@@H](C)CCCCO[C@@H]1CN(C)S(C)(=O)=O`, the cytotoxicity call was “inactive”.
For the compound `CS(=O)(=O)Nc1ccc2c(c1)[C@H]1C[C@@H](CC(=O)NCC3CC3)O[C@@H](CO)[C@H]1O2`, the cytotoxicity call is “inactive”.
Regarding `C[C@H](CO)N1C[C@H](C)[C@H](CN(C)C(=O)C2CCC2)Oc2cc(C#Cc3ccncc3)ccc2S1(=O)=O`, the cytotoxicity call was “active”.
With `C[C@@H]1CN([C@@H](C)CO)C(=O)c2cccc(NC(=O)c3nc4ccccc4s3)c2O[C@H]1CN(C)C(=O)Nc1ccc(C(F)(F)F)cc1` the entry was “active”; with `C[C@@H]1CN([C@H](C)CO)C(=O)c2cccc(NC(=O)CCCCCC(=O)Nc3ccccc3N)c2O[C@@H]1CN(C)C(=O)Nc1ccc(C(F)(F)F)cc1`, “inactive”.
`Nc1ncn([C@H]2C[C@H](O)[C@@H](CO)O2)c(=O)n1`: the cytotoxicity call is “inactive”.
On to `CC(N)(Cc1cccc(O)c1)C(=O)O` (stereo not given), for which the cytotoxicity call was “inactive”.
With `Cc1noc(C)c1NC(=O)N(C)C[C@@H]1OCCCC[C@H](C)Oc2ccc(NC(=O)Nc3cccc4ccccc34)cc2C(=O)N([C@@H](C)CO)C[C@H]1C` the entry was “inactive”; with `C[C@H]1CN([C@@H](C)CO)C(=O)Cc2cc(NC(=O)Cc3cn(C)c4ccccc34)ccc2O[C@@H]1CN(C)C`, “inactive”; with `CO[C@@H]1CN(C)C(=O)c2ccc(NC(=O)c3cc(C)on3)cc2OC[C@@H](C)N(C(=O)C2CCC2)C[C@H]1C`, “inactive”.
For `C[C@H]1CN([C@@H](C)CO)C(=O)c2cccc(NC(=O)Nc3ccccc3)c2O[C@@H]1CN(C)C(=O)Nc1cccc2ccccc12`, the cytotoxicity call was “inactive”.
With `CC(C)NC(=O)Nc1ccc2c(c1)C(=O)N([C@@H](C)CO)C[C@@H](C)[C@@H](CN(C)C(=O)Nc1ccc(F)cc1)OCCCC[C@@H](C)O2` the entry was “inactive”.
With `O=C(CCCN1CCC(O)(c2ccc(Br)cc2)CC1)c1ccc(F)cc1` the entry was “active”.
On to `O=C(N[C@@H](c1ccccc1)c1ccc2ccccc2n1)C1CCN(C(=O)NC(c2ccccc2)c2ccccc2)CC1`, for which the cytotoxicity call is “inactive”.
